According to PubChem BioAssay (NCATS):
Results filed as inconclusive are left out. The source made the active and inactive calls. The call rests on the fitted dose curve; in most records, active means well fitted inhibition curve with a large enough effect; inconclusive means small, poorly fitted or top-dose-only effect; inactive means no such curve, though single readings can be large or run the other way.

Biological target: Rap guanine nucleotide exchange factor 3 (Homo sapiens) (UniProt O95398)
Sequence (O95398 whole entry, looked up): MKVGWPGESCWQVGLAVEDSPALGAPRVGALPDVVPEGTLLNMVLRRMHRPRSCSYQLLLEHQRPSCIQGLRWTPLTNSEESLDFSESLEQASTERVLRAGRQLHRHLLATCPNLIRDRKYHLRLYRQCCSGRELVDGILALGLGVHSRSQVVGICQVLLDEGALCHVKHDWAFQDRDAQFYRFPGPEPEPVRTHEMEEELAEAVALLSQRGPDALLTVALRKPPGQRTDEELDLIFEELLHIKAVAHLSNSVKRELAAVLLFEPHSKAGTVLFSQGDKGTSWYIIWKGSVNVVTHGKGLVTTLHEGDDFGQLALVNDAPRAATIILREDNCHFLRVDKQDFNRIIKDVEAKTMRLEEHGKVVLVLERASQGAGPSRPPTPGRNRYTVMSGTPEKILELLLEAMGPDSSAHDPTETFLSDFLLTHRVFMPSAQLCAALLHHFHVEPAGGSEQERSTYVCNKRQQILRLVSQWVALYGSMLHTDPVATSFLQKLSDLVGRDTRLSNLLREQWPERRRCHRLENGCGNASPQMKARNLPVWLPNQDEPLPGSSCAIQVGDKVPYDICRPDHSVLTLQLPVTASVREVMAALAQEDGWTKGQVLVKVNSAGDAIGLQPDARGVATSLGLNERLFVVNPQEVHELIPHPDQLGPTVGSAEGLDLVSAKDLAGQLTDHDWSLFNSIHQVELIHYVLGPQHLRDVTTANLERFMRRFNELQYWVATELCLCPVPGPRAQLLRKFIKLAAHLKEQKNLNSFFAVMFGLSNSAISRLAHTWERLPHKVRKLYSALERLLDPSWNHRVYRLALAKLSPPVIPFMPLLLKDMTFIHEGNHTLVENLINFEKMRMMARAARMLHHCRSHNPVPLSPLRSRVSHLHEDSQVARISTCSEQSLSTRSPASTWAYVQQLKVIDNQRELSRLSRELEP
Test: Confirmatory qHTS for antagonist of cAMP-regulated guanine nucleotide exchange factor 3 (EPAC1) (AID 1645880); further: nearly all actives have a fitted effect of over 55% in size;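 on activity, negative = inhibition: plate controls were DMSO only for no effect and full effect of the ATA control for full effect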
Conditions: EPAC1 Rap1B-BODIPY-GDP exchange, fluorescence; activity, negative = inhibition: at 115 µM (top of the series)
Outline: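 Nucleotide exchange uses 100 nM EPAC1, 250 nM RAP1B-BODIPY-GDP and 50 uM GDP, with compounds in a concentration-titration series. After 5 min at room temperature, fluorescence (480 nm ex/540 nm em) is read every 5 min for 30 min. Data are normalized to control ATA and DMSO.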
Potency means the concentration at half of the fitted maximal effect.

Potency, active:
CC(C)=CCc1c(O)cc2oc3c(CC=C(C)C)c(O)c(O)c(CC=C(C)C)c3c(=O)c2c1O 75.7 µM
COc1cc(/C=C2\COC/C(=C\c3ccc(O)c(OC)c3)C2=O)ccc1O 23.9 µM
Cc1cc(C)c2nc(N3C(=O)C(O)=C(C(=O)c4ccco4)C3c3ccc(O)cc3)sc2c1 (configuration not stated) 37.9 µM
COc1ccc(-c2csc(NC(=O)c3ccccc3NS(=O)(=O)c3ccc(F)c(F)c3)n2)cc1 22.4 µM
COc1cc(/C=C2\C(=N)N3N=C(S(C)(=O)=O)SC3=NC2=O)cc(OC)c1OCCOc1ccccc1C 67.5 µM

activity, negative = inhibition, inactive:
COc1ccc(C(C#N)N2CCC(c3ccccc3)=N2)cc1OC (configuration not stated) -11.7%
O=C(CS(=O)(=O)c1ccccc1)c1cc2ccccc2oc1=O -23.5%
Cn1c2c(c3ccccc31)CCN1CCC[C@]21c1ccccc1 -29.8%
CCCCN(C(=O)c1ccc2c(c1)OCO2)c1ccccc1 -25.5%
Cc1nc2ccccc2c(=O)n1N(c1ccccc1)c1ccccc1 -22.6%
CC(C)C(NC(=O)c1ccccc1)C(=O)OCn1nnc2ccccc2c1=O (configuration not stated) -20.4%
O=c1[nH]nc(CNc2ccc(O)cc2)c2ccccc12 -9.3%
CCCCOc1ccc(NS(=O)(=O)c2ccc(-n3cnnn3)cc2)cc1 -21.3%
Cc1ccc(CC#N)c(-c2c(CC#N)ccc(C)c2C)c1C -24.3%
Cc1ccc([N+](=O)[O-])cc1NC(=O)c1ccc(-c2ccccc2)cc1 -26.9%
O=C(Nc1cccc(Cl)c1N1CCOCC1)c1cccs1 0.343%
Cn1c(N)c(C(=O)COC(=O)C2(c3ccc(Cl)cc3)CCCC2)c(=O)n(C)c1=O -15.3%
